This is a sample that favours compounds with a hit; in the whole collection about 1.8% have one here.
LYPLA2 counter = LYPLA2 (human) inhibition in PME1 counter-screen; recombinant LYPLA2, FP-Rh probe fluorescence polarization; inhibition, % at 5.9 µM; O95372; 0.38% of 320,000 active; AID 2177;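 active = inhibition above the screen-wide mean plus 3 SD, limit set per campaign, cut at about 26% in these data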
Target sequence (O95372 whole entry, looked up): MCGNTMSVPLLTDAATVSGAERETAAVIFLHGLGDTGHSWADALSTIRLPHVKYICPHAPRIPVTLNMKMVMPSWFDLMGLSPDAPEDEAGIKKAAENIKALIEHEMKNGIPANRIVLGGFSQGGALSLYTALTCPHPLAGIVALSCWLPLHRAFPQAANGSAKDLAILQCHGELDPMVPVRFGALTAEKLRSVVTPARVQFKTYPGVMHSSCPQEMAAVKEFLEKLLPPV
LYPLA1 inh = LYPLA1 (human) inhibition in PME1 counter-screen; 0.16% of 320,000 active; AID 2174; recombinant LYPLA1, FP-Rh probe fluorescence polarization; O75608; inhibition, % at 5.9 µM;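 active = inhibition above the mean of all tested compounds plus 3 SD, set per campaign, cut at about 14% in these data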;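 also: inhibitors block serine hydrolase probe labeling of LYPLA1 so polarization falls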
Target sequence (O75608 whole entry, looked up): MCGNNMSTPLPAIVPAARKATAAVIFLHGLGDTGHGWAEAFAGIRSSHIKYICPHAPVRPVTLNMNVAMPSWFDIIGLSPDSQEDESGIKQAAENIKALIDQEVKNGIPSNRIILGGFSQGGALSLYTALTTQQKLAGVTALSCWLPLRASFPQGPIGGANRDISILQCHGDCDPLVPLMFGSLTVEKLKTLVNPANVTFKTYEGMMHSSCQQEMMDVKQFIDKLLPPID
Fam108B inh = counter-screen for RBBP9 inhibitors: inhibitors of mouse Fam108B | recombinant Fam108B, FP-Rh probe fluorescence polarization | inhibition, % at 9.51 µM | 0.33% of 300,000 active;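 active = inhibition above the screen mean inhibition plus 3 SD, computed separately per campaign, cut at about 18% in these data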;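 also: inhibitors lower polarization as less probe binds the enzyme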
PAD4 inh = PAD4 (human) enzyme inhibition. Q9UM07. inhibition, % at 6.36 µM. recombinant PAD4, RCA probe fluorescence polarization. 0.41% of 330,000 active. AID 485272;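 active = percent inhibition above a cutoff equal to the mean of all tested compounds plus 3 SD, cut at about 15% in these data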
PME-1 primary = blocks human protein phosphatase methylesterase 1. Q9Y570. recombinant PME-1, FP-Rh probe fluorescence polarization. inhibition, % at 5.9 µM. 0.53% of 320,000 active. AID 2130;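 active = inhibition above the campaign mean of all compounds plus 3 SD, cut at about 26% in these data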;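 also: competitive labeling of PME-1 active site by serine hydrolase directed probe; inhibitors block probe labeling so polarization falls and inhibition rises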
GSTO1 inh = counter-screen for RBBP9 inhibitors: inhibitors of human GSTO1; P78417; recombinant GSTO1, activity-based probe fluorescence polarization; inhibition, % at 5.96 µM; 1.1% of 300,000 active; AID 1974;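 active = inhibition above the campaign mean inhibition plus 3 SD, cut at about 35% in these data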
Large screens that a line does not name were inactive.

O=C(OCCCc1cc2ccccc2c(=O)o1)c1ccc2c(c1)OCO2	none (no result: Fam108B inh, GSTO1 inh)
O=[N+]([O-])c1cc(F)c2cccnc2c1O	GSTO1 inh 58.4
CCOc1ccc(/C=C2\SC(=S)N(C(C(=O)O)c3ccccc3)C2=O)cc1OC (centres undefined)	PME-1 primary 35.5
COc1ccc(S(=O)(=O)NCc2ccc3c(c2)cc(C)n3C)cc1	none
O=C(Nc1ccc(S(=O)(=O)NC2=NCCCCC2)cc1)c1ccc(Cl)c([N+](=O)[O-])c1	none (no result: LYPLA2 counter, LYPLA1 inh, Fam108B inh, PME-1 primary, GSTO1 inh)
Cc1nc2ccccc2c(=O)n1/N=C/c1ccccc1	none
CCOC(=O)C1CCN(C2=C(NS(=O)(=O)c3ccc(Cl)cc3)C(=O)c3ccccc3C2=O)CC1	none
Cc1cc(N/N=C/c2cccc(Cl)c2)nc(-n2nc(C)cc2C)n1	none
O=C(/C=C/c1ccco1)N(c1ccccn1)c1ccccn1	GSTO1 inh 42.1
Cc1ccc(S(=O)(=O)N2CCOCC2)cc1NC(=O)COC(=O)c1ccccc1OCc1c(C)noc1C	PME-1 primary 32.2
O=C(COC(=O)/C=C/c1cccc(F)c1)Nc1ccccc1-c1ccccc1	none
O=C(CSc1ncn[nH]1)Nc1ncc(C(F)(F)F)cc1Cl	none
N#Cc1ccc(/C=N/NC(=S)Nc2ccc(S(=O)(=O)N3CCOCC3)cc2)cc1	none
CCOC(=O)c1c(C)[nH]c(C2=NNC(=Nc3ccc(OCC)cc3)SC2)c1C	PME-1 primary 27.7
O=C(N/N=C/c1c[nH]c2ccccc12)c1cc(-c2cccc3ccccc23)n[nH]1	PME-1 primary 28
COc1ccccc1NC(=O)c1cc(S(=O)(=O)NCc2ccccc2)ccc1F	none
Cc1cc(/C=C(\C#N)c2nc3ccccc3[nH]2)c(C)n1C	none
Cc1ccc(C(=O)NC(=S)NNC(=O)CC#N)cc1	GSTO1 inh 35
O=S(=O)(Nc1ccc(N=Nc2ccc(O)c3ccccc23)cc1)c1ccccc1	PME-1 primary 39
COc1ccc(/C=N/NC(=O)c2nn(-c3ccc(Cl)cc3)c(=O)c3c(N)scc23)cc1	none
COC(=O)CCC(=O)OC1(C)C(=O)C2=CN(CCc3ccccn3)C(c3ccc(OC)cc3)=CC2=C(Br)C1=O (centres undefined)	GSTO1 inh 65.9
COc1ccc(/C=C/C(=O)NC(=S)Nc2ccc(Br)cn2)cc1	none
O=C(COC(=O)CN1C(=O)NC2(CCCCC2)C1=O)Nc1cc(F)ccc1F	none (no result: LYPLA2 counter, LYPLA1 inh, Fam108B inh, PME-1 primary, GSTO1 inh)
CC(NC(=O)CCl)c1ccc(Cl)c(Cl)c1 (centres undefined)	GSTO1 inh 96.4
COc1cccc2cc(C(C)=O)c(=O)oc12	none
CCCCN(CC)CCCNC(=O)c1cn(CC)c2ccc(S(=O)(=O)N3CCc4ccccc4C3)cc2c1=O	PME-1 primary 36
CCN(Cc1ccccc1)C(=O)c1ccc(CS(=O)c2ccccc2C)o1 (centres undefined)	none
CN(C)C=Nc1ccccc1C1C=NNC1=O (centres undefined)	PME-1 primary 28.2
CC(C)c1ccc2c(c1)C1(NN=C(c3ccccc3)S1)C(=O)N2 (centres undefined)	PME-1 primary 33.2
COc1ccccc1NS(=O)(=O)c1cc(NC(=O)CCc2nc3ccccc3c(=O)[nH]2)ccc1C	none
COc1ccc(/C=N/Nc2cc(N3CCCC3)nc(N3CCCC3)n2)cc1	GSTO1 inh 36
Cc1ccc(C)c(S(=O)(=O)N2CCCCC2CCNC(=O)C(=O)NCc2ccncc2)c1 (centres undefined)	none
BrC(=C\c1ccccc1)/C=N/Nc1nc2ccccc2[nH]1	GSTO1 inh 37
O=C1C=C(Nc2ccc(O)cc2)C(=O)c2ccccc21	GSTO1 inh 38.5
Cc1ccc(S(=O)(=O)N2CCOCC2)cc1C(=O)NCc1cn2ccsc2n1	none
Cc1ccc(S(=O)(=O)N2CCOCC2)cc1NC(=O)COC(=O)c1cccnc1Cl	PME-1 primary 28.8
CCC(=O)Nc1ccc(-c2nnc(SCC(=O)NCC3CCCO3)n2C)cc1 (centres undefined)	none
COC(=O)c1ccc(NC(=O)C(=O)N2CCN(C(=S)Nc3cccc(OC)c3)CC2)cc1	LYPLA2 counter 56
COc1ccc(S(=O)(=O)N2CCCCCC2)cc1NC(=O)Cc1cc(OC)c(OC)c(OC)c1	PME-1 primary 57.5
CC(=O)N1CCn2c3c(c4cc(C)ccc42)CCCC31 (centres undefined)	none
O=C(/C=C/c1ccco1)NC(=S)Nc1ccc(N2CCCC2)cc1	GSTO1 inh 50.3
COc1ccc(OC)c(NC(=O)c2cc(S(=O)(=O)NCc3ccco3)ccc2F)c1	GSTO1 inh 36
CC1=C(C)/C(=N\OS(=O)(=O)c2ccccc2)C=CC1=O	GSTO1 inh 34.9
O=C(O)c1ccc(CN(c2ccccc2)S(=O)(=O)c2ccccc2)cc1	none
